# Source: PubChem BioAssay (National Center for Advancing Translational Sciences (NCATS))
# TrxR1 substrate – qHTS Assay for Substrates of Mammalian Selenoprotein Thioredoxin Reductase 1 (TrxR1): qHTS; Thioredoxin reductase 1, cytoplasmic (Rattus norvegicus), O89049; purified TrxR1 substrate turnover, NADPH consumption readout; Potency, µM (top dose mostly 114 µM), inactives show at the highest dose activity change, negative = substrate turnover; AID 588456, 2011; 390,000 compounds, 0.01% hits; also: potency is read from the fitted curve at half-maximal effect; nearly all actives have a fitted effect of over 50% in size
#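 Rat TrxR1, dispensed at 90 nM, was prereduced with 400 uM NADPH (final) for 5 min at ~22 deg C, then incubated with compound 15 min before 400 uM selenite. A first-read NADPH fluorescence drop versus no-compound background flagged substrates.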
# GALK inhibitor – qHTS Assay for Inhibitors of Human Galactokinase (GALK); 270,000 compounds, 0.007% hits; Potency, µM (top dose mostly 57.5 µM), for inactives: top-dose activity change, negative = inhibition, actives largely listed as inhibitors; P51570; Purified GALK, Kinase-Glo residual ATP luminescence; also: potency is read from the fitted curve at half-maximal effect
#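 Kinase-Glo Plus luminescence measured ATP left after a 1 h room-temperature reaction. The reaction used 5 nM GALK, 100 uM galactose and 35 uM ATP at pH 8.0 (20 mM HEPES, 5 mM MgCl2, 60 mM NaCl, 1 mM DTT, 0.01% BSA).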
# PI4K2A block – qHTS for small molecular inhibitors of PI4K2A; 420,000 compounds, 0.13% hits; purified PI4K2A, ADP-Glo luminescence, 1 h; active compounds read low; AID 1346378, 2018; activity change, negative = inhibition, % at 76.9 µM; Phosphatidylinositol 4-kinase type 2-alpha (Homo sapiens), Q9BTU6; in the data active = activity change below about -50%; inconclusive = mostly about -30% to -49%;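 also: -100% = wells without enzyme as full effect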
# Target sequence (Q9BTU6 whole entry, looked up): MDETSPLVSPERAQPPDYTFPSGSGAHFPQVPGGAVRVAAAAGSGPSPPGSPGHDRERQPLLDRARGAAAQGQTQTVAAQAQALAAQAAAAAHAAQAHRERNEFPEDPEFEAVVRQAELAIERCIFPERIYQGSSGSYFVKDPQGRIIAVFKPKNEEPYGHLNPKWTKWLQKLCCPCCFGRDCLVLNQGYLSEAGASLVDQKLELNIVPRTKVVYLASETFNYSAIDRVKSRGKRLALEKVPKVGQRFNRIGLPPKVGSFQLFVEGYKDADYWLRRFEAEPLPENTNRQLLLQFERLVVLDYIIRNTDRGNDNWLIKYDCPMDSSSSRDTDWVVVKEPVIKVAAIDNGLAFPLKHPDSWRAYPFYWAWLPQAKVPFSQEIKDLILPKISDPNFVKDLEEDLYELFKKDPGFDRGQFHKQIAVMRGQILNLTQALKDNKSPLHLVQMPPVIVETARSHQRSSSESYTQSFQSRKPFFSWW
#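 ADP-Glo luminescence measured ADP generated by PI4K2A enzyme (4 ug/mL before mixing) with 1.2 mM PI substrate (pre-mix) and 300 microM ATP (pre-mix). Tris pH7.5 buffer with MgCl2, Triton X-100; 1 h reaction at ambient temperature.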
# Giardia killer – Small Molecules that selectively kill Giardia lamblia: qHTS | AID 540267, 2011 | 340,000 compounds, 0.15% hits | Giardia lamblia trophozoite viability | activity change, % at 7.66 µM, hits read low; in the data active = activity change below about -80%; inconclusive = between about -30% and that limit;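 also: parasites exposed to compound for two days anaerobically before the ATP read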
#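 Giardia trophozoites, 100 cells per well, were exposed to compounds for 48 hrs at 37 deg C under anaerobic conditions; viability was then read as ATP content by bioluminescence after 15-30 min at room temperature.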
# Coupling enz – qHTS Assay for Inhibitors of Fructose-1,6-bisphosphate Aldolase from Giardia Lamblia: Coupling assay counterscreen; coupling enzyme system counterscreen, AmpLite Red fluorescence; activity change, negative = inhibition, % at 58.2 µM, hits read low; 290,000 compounds, 0.67% hits; AID 2472, 2010; in the data active = activity change below about -30%
#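 Counterscreen of the coupled detection system alone, without aldolase: glyceraldehyde-3-phosphate coupling enzymes plus AmpLite Red readout. Compounds at 57.5 uM final, 10 min RT preincubation, 20 min RT reaction, fluorescence 525/598 nm.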
# rTrxR1 inhibitor – qHTS Assay for Inhibitors of Mammalian Selenoprotein Thioredoxin Reductase 1 (TrxR1): qHTS | recombinant rTrxR1, NADPH fluorescence consumption, selenite substrate | Potency, µM (top dose mostly 114 µM), for the others: top-dose activity change, negative = inhibition, most hits filed as inhibitors | 390,000 compounds, 1% hits | Thioredoxin reductase 1, cytoplasmic (Rattus norvegicus), O89049; also: potency is read from the fitted curve at half-maximal effect; nearly all actives have a fitted effect of over 65% in size
#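 Rat TrxR1 (90 nM in the dispensed reagent) was pre-reduced with 400 uM NADPH for 5 min at room temperature, then incubated with compound for 15 min. After 400 uM selenite was added, NADPH fluorescence (Ex 340/Em 450 nm) was followed for 8 min.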
# * hit, by the source's call; u = inconclusive; x = no result given; ! = not confirmed by another sample; [ ] = another dose, or the depositor's remark. Only some compounds are listed: those with a hit (about 1.5% of all), similar ones and a draw of the others. Unless noted, calls follow the shape of the dose curve; as a rule, active = well fitted curve in the direction sought with a large enough effect; inconclusive = small, poorly fitted or top-dose-only effect, or another doubt; inactive = no such curve, though single readings can be large; an effect the other way counts as inactive or inconclusive. Unless noted, % is scaled to controls: 0 for no effect and ±100 for the full control effect.
SMILES,TrxR1 substrate,GALK inhibitor,PI4K2A block,Giardia killer,Coupling enz,rTrxR1 inhibitor
C[C@](N)(Cc1ccc(O)c(O)c1)C(=O)O,15%[57.1 µM],x,u,-5,-58*!,u
Cc1cc(NS(=O)(=O)c2ccc(NC(=O)/C=C/c3ccccc3)cc2)nc(C)n1,5%[57.1 µM],x,-2,5,x,1%[57.1 µM]
C=CCn1c(O)c(N=NC(=O)CNC(=O)/C=C/c2ccco2)c2ccccc21,-2%,1%,u,7,-2,14µM*
COc1ccc(CCN2C(=O)C=CC2=O)cc1OC,6%,x,5,9,x,0.63µM*
CCCC(=O)Oc1ccc2c(C)cc(=O)oc2c1,73%,4%,2,-3,-6,u
Cc1c(-c2ccc(/C=N/NC(=O)C(=O)Nc3ccccc3F)o2)cccc1[N+](=O)[O-],5%,x,-1,-2,2,24%
Cc1ccc(CSc2nc3ccncc3[nH]2)cc1,2%[57.1 µM],3%,-22,-90*,0,3%[57.1 µM]
CCOC(=O)N1CCc2c(sc(NCc3cccc(F)c3)c2C(=O)Nc2ccc(OC)cc2OC)C1,0%[57.1 µM],x,-28,x,x,4%[57.1 µM]
O=C1C(Nc2ccc(O)cc2)=C/C(=N/S(=O)(=O)c2cccs2)c2ccccc21,-5%,-18%,u,0,-37*,0%
c1cncc(-c2cccnc2)c1,4%[57.1 µM],1%,-65*,5,1,14%
N#CSCC(=O)O,x,x,0,x,x,x
Cc1ccnc2ccc3ccccc3c12,456%,x,x,x,x,89µM*
CN(C)c1cccc2c(C=C(C#N)C#N)ccc(N(C)C)c12,-11%,2%,2,0,-4,25µM*
CC[N+](CC)(CC)c1ccc(/C=C/c2ccc3ccccc3n2)cc1,-2%,x,x,x,x,-9%
COc1ccc(C(=O)O/N=C(\N)c2ccccn2)cc1,2%,u,-90*,-7,-1,9%
COC(=O)c1ccccc1NC(=O)C1CCCC1,-6%,4%,1,-11,7,16%[57.1 µM]
Cc1ccccc1C(=O)Nc1ccc(C(=O)N2CCCC(O)c3cc(Cl)ccc32)c(C)c1 (centres undefined),x,x,1,x,x,x
COc1ccc(OC)c(C2CC(=O)N3CN(c4cccc(Cl)c4C)CSC3=C2C#N)c1 (centres undefined),9%[57.1 µM],2%,4,2,-28,u
CN(C)c1ccc(/C=C/c2c(Br)cnc3ccccc23)cc1,0%,x,x,x,x,0%
O=C(CSc1ccc(-c2ccco2)nn1)NCc1ccc(F)cc1,7%,0%,-3,17,7,50µM*
Cc1ccc2nc(NC(=S)NC(=O)c3ccco3)sc2c1,9%,x,-1,u,-1,17%
C=CCNC(=S)Nc1ccc2nsnc2c1,10%[57.1 µM],1%,-9,6,-23,-22%[57.1 µM]
Cc1ccc2nc3sc(C(=O)N4CCN(C)CC4)cc3cc2c1,x,x,-1,x,x,x
Cc1ccc(NC(=O)Nc2nnc(SCC(=O)N3CCCCC3)s2)cc1,-6%[57.1 µM],x,0,x,x,-1%[57.1 µM]
COC(=O)c1ccc(C(C2C(=O)CC(C)(C)CC2=O)C2C(=O)CC(C)(C)CC2=O)cc1,-2%[57.1 µM],3%,1,-3,6,-46%
SMILES,TrxR1 substrate,GALK inhibitor,PI4K2A block,Giardia killer,Coupling enz,rTrxR1 inhibitor
Cc1ccc(CNC(=O)c2nc(S(=O)(=O)Cc3ccc(C)cc3)ncc2Cl)cc1,3%,x,2,x,x,u
CC(=O)c1c(C)n([O-])c2cc(C)ccc2[n+]1=O,-7%,4%,16,-104*,0,-26%
Cc1cccc(C)c1NC(=S)NC(=O)CCc1ccccc1,-2%[57.1 µM],-5%,5,-4,x,3.5µM*
Cc1cccc(OC(=O)CN2C(=O)C3C4CCC(C4)C3C2=O)c1C (centres undefined),4%,0%,-85*,6,4,10%
O=C(/C=C/c1ccco1)Nc1cccnc1Cl,1%,-1%,-20,-25,-8,16µM*
CC1(C)CC(=O)c2c(oc3cc(O)c(O)cc23)C1,-8%,-1%,-2,-7,-62*!,u
O=C(COc1ccccc1F)Nc1ccc2nc(SCC(=O)N3CCCC3)sc2c1,-4%,x,-3,x,x,14%
CCc1ccc(NC(=O)C(C)Sc2nc(-c3ccco3)c(C#N)c(=O)[nH]2)cc1 (centres undefined),5%,7%,-5,-11,10,18µM*
O=C(O)c1ccccc1SC1CC(=O)N(C2CCCCC2)C1=O (centres undefined),3%,-1%,-1,25,1,79µM*
Cc1cc(NC(=O)c2ccc3c(c2)OCO3)no1,-6%,0%,-5,-15,0,-4%
COc1ccc(-c2cc(-c3nnc(SCc4cccc5ccccc45)n3N)[nH]n2)cc1,x,x,-4,x,x,x
Oc1c(Br)cc(Br)cc1CNc1cnc2ccccc2c1,10%,6%,-2,4,-3,-9%
Cn1c(SCCOc2ccccc2)nnc1-c1ccc(NC(=O)CCc2ccccc2)cc1,-7%,x,x,x,x,-13%
Cc1ccc(Cn2c(C(C)Nc3nc(-c4ccc(Cl)c([N+](=O)[O-])c4)cs3)nc3cc(C(F)(F)F)ccc32)cc1 (centres undefined),1%,x,-1,29,x,12%
COC(=O)C(=C/C(C)=C/c1cccnc1)C(=O)OC,-7%,-2%,-2,17,2,56µM*
CS/C(=C\[N+](=O)[O-])Nc1ccccc1,12%[57.1 µM],-3%,-11,2,0,1.3µM*
Cc1ccccc1CN1CCCCC(NC(=O)C2CCCCC2)C1=O (centres undefined),x,x,4,x,x,x
Oc1ccc(Cl)cc1C1C=C(c2ccc3c(c2)OCO3)NC(c2ccc(Cl)cc2)N1 (centres undefined),3%,x,x,-20,x,u
CCCCNC(=O)O[C@H]1CC[C@@]23CCCN2C(=O)CCC[C@H]3[C@H]1CCC,x,x,-5,x,x,x
CCOc1ccccc1N1C(=O)CC(Nc2ccc(N3CCOCC3)cc2)C1=O (centres undefined),6%[57.1 µM],-1%,-7,-16,0,7.1µM*
COc1ccc(Br)cc1CNC(=O)c1nn(-c2ccc(C)cc2)c(=O)c2c1c1ccccc1n2C,-2%,x,-3,x,x,10%
